From the supplement of paper PMC10338343
± gives the standard deviation. In all, about 8,200 sequences were measured (“pre-steady-state target cleavage rate”: median about 0.024, highest 2% from about 1.3 on). For the sample, the highest values were picked, then their nearest neighbours and some sequences at random.

Test system: MIWI (PIWIL1) piRISC loaded with L1MC piRNA (30 nt)
Assay: pre-steady-state target cleavage rate (min^-1); MIWI and MILI are mouse PIWI proteins and EfPiwi is from a freshwater sponge; tags in brackets are library labels; higher = faster piRNA-guided slicing of the target
Conditions: guide: L1MC piRNA 5'p-UAACUAAAUACUAUGCAAGCUGUAGGUCCU
Summary of the method: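 At 33 °C in HEPES–potassium acetate buffer, a transcribed, DNA-blocked target RNA library […] was exposed for 0–8 or 0–960 min to 1 nM active affinity-purified piRISC carrying a single synthetic guide, with or without 500 nM GTSF1 partner protein. Uncleaved targets were sequenced and normalised to depth and to weakly complementary targets. With three trials pooled and k3 capped at 0.0001 min^-1, a burst-and-steady-state fit produced the pre-steady-state cleavage rate.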

[1] = auxiliary factor: 500 nM mouse GTSF1
[2] = auxiliary factor: none (no GTSF1)
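Further: 1 nM active piRISC with 0.1 nM target library at 33 °C single turnover.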

Sequence | pre-steady-state target cleavage rate [1] | pre-steady-state target cleavage rate [2]
ACGACCAACAGCUUGCAUAGUAUUUAGUUA | 1.64 ± 0.055 | 0.0972 ± 0.018
AGGACGUACAGCUUGCAAAGUAUUUAGUUA | 1.11 ± 0.057 | 0.0396 ± 0.0083
UCCACCUACACGUUGCAUAGUAUUUUCAAA | 0.22 ± 0.036 | –
UCCUGGAACAGCUAGCAUAGUAUUUAGUUA | 0.836 ± 0.027 | 0.022 ± 0.0049
UCCUGGAUCACGUUGCAUAGUAUUUAGUAA | 0.0198 ± 0.0044 | –
AGGACCUACAGCUGCAUAGUAUUUAGUUA | 1.15 ± 0.068 | 0.0107 ± 0.0029
UCCACGUACAGCUUGCAUAGAAUUUAGUUA | 0.412 ± 0.022 | 0.0297 ± 0.0084
UGGAGCUACAGCAUGCAUAGUAUUUAGUUA | 1.14 ± 0.042 | 0.0429 ± 0.0078
AGGACCUACAGCUUGCAAAGUAUAUAGUUA | 0.667 ± 0.049 | 0.0238 ± 0.0054
UCGACGUACAGCUUGCAUAGUAUUUAGAAA | 0.288 ± 0.026 | 0.0106 ± 0.0026
AGGACCUACUGCUUGCUUAGUAUUUAGUUA | 1.39 ± 0.087 | 0.05 ± 0.01
UGGAGCUACAGCUUCCAUAGUAUUUAGUUA | 0.275 ± 0.047 | 0.00584 ± 0.0013
AGGACCUACACCUUGCUUAGUAUUUAGUUA | 1.17 ± 0.057 | 0.046 ± 0.0082
UGGACUUACAGCUUGCAUAGUAUUUAGUUA | 1.45 ± 0.063 | 0.081 ± 0.013
UGGACCUGCAGCUUGCAUAGUAUUUAGUUA | 1.57 ± 0.099 | 0.0683 ± 0.013
AGGACCUACAGCUUGCAUAGUAUAUAGUAA | 0.493 ± 0.058 | 0.0216 ± 0.0048
UCGACCUACAGCUUGCAUAGUAUUGAGUUA | 0.499 ± 0.042 | 0.0477 ± 0.0089
UCCUCCUACAGCUUGCAUAGUAUAAUGUUA | 0.346 ± 0.027 | 0.0146 ± 0.0024
UGAGACCUACAGCUUGCAUAGUAUUUAGUUA | 1.49 ± 0.1 | 0.0826 ± 0.015
UCCUCCUACAGCUCGCAUAGUAUUUAGUUA | 1.31 ± 0.051 | 0.0488 ± 0.0093
UGGUCCUACAGCAUGCAUAGUAUUUAGUUA | 1.19 ± 0.061 | 0.0657 ± 0.014
UCCUCCUACAGCUUGCAUAGUAUUUACUUA | 0.383 ± 0.042 | 0.0348 ± 0.0074
UGGAGCUAGAGCUUGCAUAGUAUUUAGUUA | 0.707 ± 0.048 | 0.0402 ± 0.0068
AGACCUACAGCUUGCAUAGUAUUUAGUUA | 1.46 ± 0.052 | 0.0902 ± 0.017
UCGACCUACAGCGUGCAUAGUAUUUAGUUA | 1.73 ± 0.072 | 0.0576 ± 0.0085
UCGACCUACGAGCUUGCAUAGUAUUUAGUUA | 0.737 ± 0.077 | 0.0529 ± 0.011

Sequence | pre-steady-state target cleavage rate [1] | pre-steady-state target cleavage rate [2]
UCCACCUACAGCUUGCAUUCAAUUUAGUUA | 0.0179 ± 0.0084 | –
UCCUGGAUGUCGAACGUAUCUAAUUAGUAA | – | < 0.0001
UGGACCUUCAGCUUGCAAAGUAUUUAGUUA | 1.34 ± 0.073 | 0.0368 ± 0.0084
UCCUGCUACAGCUUGCAUAGUAUAUUGUUA | 0.377 ± 0.037 | 0.0123 ± 0.0026
UCCUGGAACAGGUUGCAUAGUUUUUAGUUA | 0.167 ± 0.016 | 0.0162 ± 0.0044
UGGACCUACAGCAUGCUUAGUAUUUAGUUA | 0.877 ± 0.056 | 0.0147 ± 0.0037
UCCACCUCACAGCUUGCAUAGUAUUUAGUUA | 1.06 ± 0.051 | 0.0701 ± 0.012
AGGACCUACAGCUUGCAUAGUAUUUUGUUA | 0.949 ± 0.064 | 0.0718 ± 0.016
UCCUGGAUGAGCUUGCAUAGUAUUAUGUUA | 0.194 ± 0.027 | 0.0102 ± 0.0042
UCCUGGUACAGCUUGCAUAGUAUUUAGAUUA | 0.179 ± 0.046 | 0.0165 ± 0.0061
UCCACCUACUGCUUGCAUAGUAUUUAGAUA | 0.253 ± 0.043 | 0.0104 ± 0.0021
UCCUGGUACACGUUGCAUAGUAUUUUCAAA | 0.0245 ± 0.013 | –
UCCUCCAACAGCUUGCAAAGUAUUUAGUUA | 1.16 ± 0.043 | 0.0397 ± 0.0099
UCCUGGAUCAGCUUGCAUACUAAUUAGUUA | 0.0563 ± 0.0091 | 0.00771 ± 0.0023
UGUACCUACAGCUUGCAUAGUAUUUAGUUA | 1.34 ± 0.049 | 0.0875 ± 0.013
UCGACUACAGCUUGCAUAGUAUUUAGUUA | 1.3 ± 0.049 | 0.0713 ± 0.012
AGGACCUGACAGCUUGCAUAGUAUUUAGUUA | 1.17 ± 0.07 | 0.067 ± 0.011
UCCUGGAUGUGCUAGCAUAGAAUUUAGUUA | 0.00695 ± 0.0028 | –
UCGACCUACAUGCUUGCAUAGUAUUUAGUUA | 0.913 ± 0.037 | 0.0554 ± 0.012
AGGACCUAGAGCUUGCAUAGUAUUUUCAAA | 0.0396 ± 0.013 | –
UCCUGGAACAGCUUGCAUUGUAAUUAGUUA | 0.375 ± 0.032 | 0.018 ± 0.006
AGGACCUACAGCAUGCAUAGUAUUUAGUAA | 0.986 ± 0.075 | 0.0556 ± 0.014
UCGACCUACACGUUGCAUAGUAUUUUCAAA | 0.224 ± 0.036 | –
UCCACGUACAGCUUGCAUAGUAUUUAGUUA | 1.35 ± 0.047 | 0.0658 ± 0.0097
UCGACCUACAGCUUGCAUAGUAUAUUAGUUA | 1.25 ± 0.049 | 0.0248 ± 0.0063
UCCACCUCCAGCUUGCAUAGUAUUUAGUUA | 0.89 ± 0.033 | 0.0442 ± 0.0078

Sequence | pre-steady-state target cleavage rate [1] | pre-steady-state target cleavage rate [2]
UGGACCUACAGCAUGGAUAGUAUUUAGUUA | 1.47 ± 0.1 | 0.0301 ± 0.0054
UCGAGCUACAGCUUGCUUAGUAUUUAGUUA | 1.19 ± 0.053 | 0.0376 ± 0.0079
UCCUGGAUCCGCUUGCAUAGUAUUUAGUUA | 0.927 ± 0.053 | 0.031 ± 0.0075
UCGACCUACAGCUUGCAUAGUAUUUAGCUUA | 0.375 ± 0.05 | 0.0283 ± 0.0087
UCCUCCAUACAGCUUGCAUAGUAUUUAGUUA | 0.364 ± 0.019 | 0.0335 ± 0.0051
AGGACCUUGUGCUUGCAUAGUAUUUAGUUA | 0.869 ± 0.046 | 0.0654 ± 0.012
UCGACCUACAGCUUGCAUAGUAUUUAGUUU [g2:g28:cont:t1U] | 1.75 ± 0.067 | 0.158 ± 0.033
UCCUGGAUCAGCUUGCAUACUAUUAAGUUA | 0.101 ± 0.015 | 0.00664 ± 0.0024
ACGACCUACAGCUUGCAUAGUAUUUUCAAA | 0.618 ± 0.067 | 0.00505 ± 0.004
UCCUGGAUCAGCUUGCAUAGUAUUUUAGUUA | 0.979 ± 0.05 | 0.0222 ± 0.0046
UCCAGCUACAGCUUGCAUAGUAUUAAGUUA | 0.558 ± 0.043 | 0.015 ± 0.0026
AGGACCUAUCAGCUUGCAUAGUAUUUAGUUA | 1.25 ± 0.055 | 0.0769 ± 0.013
UCGACCUACAGGUUGGAUAGUAUUUAGUUA | 1.16 ± 0.11 | 0.0308 ± 0.0056
UCCACCUACAGCUUGCAUGGUAUUUAGUUA | 1.3 ± 0.061 | 0.0488 ± 0.01
UCGACCUACAGCAUGCAUAGUAUUUAGAUA | 0.538 ± 0.041 | 0.0119 ± 0.004
AGGACCUACAGCUUGGUUAGUAUUUACAAA | 0.0786 ± 0.021 | –
UCCUGGUUCAGGUUGCAUAGUAUUUAGUUA | 0.711 ± 0.051 | 0.0138 ± 0.0041
UCCACUUACAGCUUGCAUAGUAUUUAGUUA | 1.17 ± 0.034 | 0.0668 ± 0.0094
UGGACCUACAGCUUGCAUAGUAUUUUAGUUA | 1.38 ± 0.079 | 0.0467 ± 0.012
UGGACCUAGCAGCUUGCAUAGUAUUUAGUUA | 1.59 ± 0.13 | 0.0734 ± 0.014
UCGUGGUACAGCUUGCAUAGUAUUUAGUUA | 1.23 ± 0.038 | 0.0818 ± 0.014
AGGACUACAGCUUGCAUAGUAUUUAGUUA | 1.24 ± 0.066 | 0.0945 ± 0.016
UCGACCUACAGCUUGCAUUGUAUUUACUUA | 0.49 ± 0.028 | 0.0226 ± 0.0052
UCCUGGAACAGCUUGCAGUAGUAUUUAGUUA | 0.00503 ± 0.0043 | –
AGCACCUUCAGCUUGCAUAGUAUUUAGUUA | 0.711 ± 0.089 | 0.0548 ± 0.014
UCGAGCCUACAGCUUGCAUAGUAUUUAGUUA | 1.46 ± 0.074 | 0.0844 ± 0.016
